# Measured values as given in PubChem BioAssay (Tox21).
# “And” between values parts separate entries of the source, which are not always exact repeats. Equal entries are not always repeated. Results filed as inconclusive are left out. Where a call stands in place of a potency, no number is given. Some structures have more than one record in an assay (separate samples or runs), and their calls can disagree. The source made the active and inactive calls. The call rests on the fitted dose curve; in most records, active means well fitted curve in the direction sought with a large enough effect in the repeat runs; inconclusive means weak or mixed curves; inactive means no such curve, though single readings can be large; an effect the other way counts as inactive or inconclusive.
# Assays:
# [1] = qHTS RealTime-Glo MT Cell Viability Assay in HEK293 cells - 16 hour (AID 1224872); further: nearly all actives have a fitted effect of over 50% in size; further: potency means the concentration at half of the fitted maximal effect
# Summary of the method: (§1)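 HEK293 cells were seeded at 600 cells/well together with NanoLuc luciferase and cell-permeant prosubstrate, preincubated 5 h at 37 C/5% CO2, then given compound in DMSO by pintool. Luminescence from viable-cell prosubstrate reduction was read repeatedly over 40 h.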
# [2] = qHTS RealTime-Glo MT Cell Viability Assay in HepG2 cells - 8 hour (AID 1224873); further: nearly all actives have a fitted effect of over 55% in size; further: potency means the concentration at half of the fitted maximal effect
# Summary of the method: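 HepG2 cells (600/well) mixed with RealTime-Glo MT reagent, settled 5 h at 37 C/5% CO2 before compound addition. Nonlytic NanoLuc luminescence from viable-cell prosubstrate reduction read repeatedly during 40 h treatment at 37 C.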
# [3] = qHTS RealTime-Glo MT Cell Viability Assay in HEK293 cells - 40 hour (AID 1224874); conditions: RealTime-Glo luminescence; max response: stronger effect = lower value; further: nearly all actives have a fitted effect of over 50% in size; further: potency means the concentration at half of the fitted maximal effect
# Summary of the method: (§2)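 600 HEK293 cells per well, dispensed already mixed with RealTime-Glo MT reagents. Compound dosing came 5 h later. The same wells were read for luminescence at 0, 8, 16, 24, 32 and 40 h of exposure at 37 C.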
# [4] = A CellTox Green Cytotoxicity Assay to monitor cytotoxicity in HEK293 cells - 24 hour (AID 1224875); further: nearly all actives have a fitted effect of over 45% in size; further: potency means the concentration at half of the fitted maximal effect
# Summary of the method: (§3)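 Dead-cell fluorescence measured kinetically: asymmetric cyanine dye, HEK293, 600 cells/well, 5 h settle, 23 nL cpd/DMSO, 37 C, reads 0–40 h every 8 h.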
# [5] = A CellTox Green Cytotoxicity Assay to monitor cytotoxicity in HepG2 cells - 16 hour (AID 1224876); further: nearly all actives have a fitted effect of over 45% in size; further: potency means the concentration at half of the fitted maximal effect
# Summary of the method: (§4)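 First, HepG2 cells (600/well) mixed with reagent were plated; second, after 5 h at 37 C they received compounds via pintool; third, fluorescence was measured at 0 h through 40 h at 8 h intervals.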
# [6] = qHTS RealTime-Glo MT Cell Viability Assay in HepG2 cells - 32 hour (AID 1224877); further: nearly all actives have a fitted effect of over 55% in size; further: potency means the concentration at half of the fitted maximal effect
# Summary of the method: (§5)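 HepG2 cells were seeded at 600 cells/well together with NanoLuc luciferase and a cell-permeant prosubstrate, preincubated 5 h at 37 C/5% CO2, then pin-dosed with compounds in DMSO. Nonlytic luminescence from viable cells was read at each time point.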
# [7] = A CellTox Green Cytotoxicity Assay to monitor cytotoxicity in HepG2 cells - 24 hour (AID 1224878); further: nearly all actives have a fitted effect of over 45% in size; further: potency means the concentration at half of the fitted maximal effect
# Summary of the method: as §4
# [8] = A CellTox Green Cytotoxicity Assay to monitor cytotoxicity in HepG2 cells - 40 hour (AID 1224879); further: nearly all actives have a fitted effect of over 40% in size; further: potency means the concentration at half of the fitted maximal effect
# Summary of the method: as §4
# [9] = qHTS RealTime-Glo MT Cell Viability Assay in HEK293 cells - 0 hour (AID 1224880); further: top concentration of the series differs between compounds; nearly all actives have a fitted effect of over 45% in size
# Summary of the method: as §2
# [10] = A CellTox Green Cytotoxicity Assay to monitor cytotoxicity in HEK293 cells - 32 hour (AID 1224881); further: nearly all actives have a fitted effect of over 40% in size; further: potency means the concentration at half of the fitted maximal effect
# Summary of the method: as §3
# [11] = A CellTox Green Cytotoxicity Assay to monitor cytotoxicity in HepG2 cells - 0 hour (AID 1224882); further: nearly all actives have a fitted effect of over 35% in size
# Summary of the method: as §4
# [12] = A CellTox Green Cytotoxicity Assay to monitor cytotoxicity in HepG2 cells - 32 hour (AID 1224883); further: nearly all actives have a fitted effect of over 50% in size; further: potency means the concentration at half of the fitted maximal effect
# Summary of the method: as §4
# [13] = A CellTox Green Cytotoxicity Assay to monitor cytotoxicity in HEK293 cells - 8 hour (AID 1224884); further: nearly all actives have a fitted effect of over 35% in size; further: potency means the concentration at half of the fitted maximal effect
# Summary of the method: as §3
# [14] = qHTS RealTime-Glo MT Cell Viability Assay in HepG2 cells - 16 hour (AID 1224885); further: nearly all actives have a fitted effect of over 50% in size; further: potency means the concentration at half of the fitted maximal effect
# Summary of the method: as §5
# [15] = qHTS RealTime-Glo MT Cell Viability Assay in HEK293 cells - 24 hour (AID 1224886); further: nearly all actives have a fitted effect of over 50% in size; further: potency means the concentration at half of the fitted maximal effect
# Summary of the method: as §1
# [16] = qHTS RealTime-Glo MT Cell Viability Assay in HEK293 cells - 8 hour (AID 1224887); further: nearly all actives have a fitted effect of over 50% in size; further: potency means the concentration at half of the fitted maximal effect
# Summary of the method: as §2
# [17] = A CellTox Green Cytotoxicity Assay to monitor cytotoxicity in HEK293 cells - 16 hour (AID 1224888); further: nearly all actives have a fitted effect of over 35% in size; further: potency means the concentration at half of the fitted maximal effect
# Summary of the method: as §3
# [18] = qHTS RealTime-Glo MT Cell Viability Assay in HepG2 cells - 0 hour (AID 1224889); further: nearly all actives have a fitted effect of over 50% in size
# Summary of the method: as §5
# [19] = A CellTox Green Cytotoxicity Assay to monitor cytotoxicity in HepG2 cells - 8 hour (AID 1224890); further: nearly all actives have a fitted effect of over 45% in size; further: potency means the concentration at half of the fitted maximal effect
# Summary of the method: as §4
# [20] = qHTS assay to identify small molecule antagonists of the estrogen receptor alpha (ER-alpha) signaling pathway using the BG1 cell line in the presence of 0.1 nM 17-beta-estradiol - cell viability counter screen (AID 1259241); further: nearly all actives have a fitted effect of over 40% in size; further: potency means the concentration at half of the fitted maximal effect
# Summary of the method: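 Viability in VM7Luc4E2 cells after 22 hr compound exposure under 0.1 nM 17beta-estradiol stimulation, by CellTiter-Fluor.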
structure (smiles),measurement,setting,value
CCCCCCCCCCCCCCCC[N+](C)(C)Cc1ccccc1,Potency,[1],25.3 µM (active) and 28 µM (active)
same,Potency,[2],63.6 µM (active) and 39.6 µM (active) and 23.9 µM (active)
same,Potency,[3],4.5 µM (active) and 7.9 µM (active) and 3.01 µM (active)
same,Potency,[4],50.5 µM (active) and 31.4 µM (active) and 21.3 µM (active)
same,Potency,[5],50.5 µM (active) and 19.8 µM (active) and 23.9 µM (active)
same,Potency,[6],16 µM (active) and 14 µM (active) and 9.52 µM (active)
same,Potency,[7],25.3 µM (active) and 17.7 µM (active) and 19 µM (active)
same,Potency,[8],20.1 µM (active) and 14 µM (active) and 10.7 µM (active)
same,Potency,[9],inactive
same,Potency,[10],50.5 µM (active) and 44.4 µM (active) and 23.9 µM (active)
same,Potency,[11],inactive
same,Potency,[12],25.3 µM (active) and 15.8 µM (active) and 10.7 µM (active)
same,Potency,[13],45 µM (active) and 15.8 µM (active) and 21.3 µM (active)
same,Potency,[14],25.3 µM (active) and 19.8 µM (active) and 21.3 µM (active)
same,Potency,[15],8.98 µM (active) and 22.3 µM (active) and 3.01 µM (active)
same,Potency,[16],50.5 µM (active) and 49.8 µM (active) and inactive
same,Potency,[17],50.5 µM (active) and 44.4 µM (active) and 23.9 µM (active)
same,Potency,[18],inactive
same,Potency,[19],63.6 µM (active) and 35.3 µM (active) and 26.8 µM (active)
same,Potency,[20],inactive
CCc1nc(N)nc(N)c1-c1ccc(Cl)cc1,Potency,[1],inactive
same,Potency,[2],inactive
same,Potency,[3],3.52 µM (active) and 12.3 µM (active) and 5.35 µM (active)
same,Potency,[4],inactive
same,Potency,[5],inactive
same,Potency,[6],inactive
same,Potency,[7],inactive
same,Potency,[8],inactive
same,Potency,[9],inactive
same,Potency,[10],inactive
same,Potency,[11],inactive
same,Potency,[13],inactive
same,Potency,[14],inactive
same,Potency,[15],inactive
same,Potency,[16],inactive
same,Potency,[17],inactive
same,Potency,[18],inactive
same,Potency,[19],inactive
same,Potency,[20],inactive
NS(=O)(=O)c1cc2c(cc1Cl)NCNS2(=O)=O,Potency,[1],inactive
same,Potency,[2],inactive
same,max response,[3],0.173% (inactive) and -4.85% (inactive) and 1.86% (inactive)
same,Potency,[4],inactive
same,Potency,[5],inactive
same,Potency,[6],inactive
same,Potency,[7],inactive
same,Potency,[8],inactive
same,Potency,[9],inactive
same,Potency,[10],inactive
same,Potency,[11],inactive
same,Potency,[12],inactive
same,Potency,[13],inactive
same,Potency,[14],inactive
same,Potency,[15],inactive
same,Potency,[16],inactive
same,Potency,[17],inactive
same,Potency,[18],inactive
same,Potency,[19],inactive
same,Potency,[20],inactive
CCCCOC(=O)c1ccc(O)cc1,Potency,[1],24.8 µM (active) and inactive
same,Potency,[2],inactive
same,Potency,[3],24.8 µM (active) and 21.9 µM (active)
same,Potency,[4],inactive
same,Potency,[5],inactive
same,Potency,[6],inactive
same,Potency,[7],inactive
same,Potency,[8],inactive
same,Potency,[9],inactive
same,Potency,[10],inactive
same,Potency,[11],inactive
same,Potency,[12],inactive
same,Potency,[13],inactive
same,Potency,[14],inactive
same,Potency,[15],22.1 µM (active) and 19.5 µM (active)
same,Potency,[16],inactive
same,Potency,[17],inactive
same,Potency,[19],inactive
same,Potency,[20],inactive
CC(=O)CC(c1ccccc1)c1c(O)c2ccccc2oc1=O (stereo unspecified),Potency,[1],inactive
same,Potency,[2],inactive
same,max response,[3],5.95% (inactive) [middle of 4 runs]
same,Potency,[4],inactive
same,Potency,[5],inactive
same,Potency,[6],inactive
same,Potency,[7],inactive
same,Potency,[8],inactive
same,Potency,[9],inactive
same,Potency,[10],inactive
same,Potency,[11],inactive
same,Potency,[12],inactive
same,Potency,[13],inactive
same,Potency,[14],inactive
same,Potency,[15],inactive
same,Potency,[16],inactive
same,Potency,[17],inactive
same,Potency,[18],inactive
same,Potency,[19],inactive
same,Potency,[20],inactive
Cn1c(=O)c2c(ncn2C)n(C)c1=O,Potency,[1],inactive
same,Potency,[2],inactive
same,max response,[3],-15% (inactive) and -0.566% (inactive) and 6.55% (inactive)
same,Potency,[4],inactive
same,Potency,[5],inactive
same,Potency,[6],inactive
same,Potency,[7],inactive
same,Potency,[8],inactive
same,Potency,[9],inactive
same,Potency,[10],inactive
same,Potency,[11],inactive
same,Potency,[13],inactive
same,Potency,[14],inactive
same,Potency,[15],inactive
same,Potency,[16],inactive
same,Potency,[17],inactive
same,Potency,[18],inactive
same,Potency,[19],inactive
CN(C)CCOC(c1ccccc1)c1ccccc1,Potency,[1],inactive
same,Potency,[2],inactive
same,max response,[3],-18.9% (inactive) and -8.63% (inactive) and 0.403% (inactive)
same,Potency,[4],inactive
same,Potency,[5],inactive
same,Potency,[6],inactive
same,Potency,[7],inactive
same,Potency,[8],inactive
same,Potency,[9],inactive
same,Potency,[10],inactive
same,Potency,[11],inactive
same,Potency,[12],inactive
same,Potency,[13],inactive
same,Potency,[14],inactive
same,Potency,[15],inactive
same,Potency,[16],inactive
same,Potency,[17],inactive
same,Potency,[18],inactive
same,Potency,[19],inactive
same,Potency,[20],inactive
CC(C)NCC(O)c1ccc(O)c(O)c1 (stereo unspecified),Potency,[1],48.4 µM (active) and inactive
same,Potency,[2],inactive
same,Potency,[3],38.4 µM (active)
same,max response,[3],1.41% (inactive)
same,Potency,[4],inactive
same,Potency,[5],inactive
same,Potency,[6],inactive
same,Potency,[7],inactive
same,Potency,[8],inactive
same,Potency,[9],inactive
same,Potency,[10],inactive
same,Potency,[11],inactive
same,Potency,[13],inactive
same,Potency,[14],inactive
same,Potency,[15],48.4 µM (active) and inactive
same,Potency,[16],inactive
same,Potency,[17],inactive
same,Potency,[19],inactive
same,Potency,[20],inactive
O=C1NS(=O)(=O)c2ccccc21,Potency,[1],inactive
same,Potency,[2],inactive
same,max response,[3],5.75% (inactive) [middle of 5 runs]
same,Potency,[4],inactive
same,Potency,[5],inactive
same,Potency,[6],inactive
same,Potency,[7],inactive
same,Potency,[8],inactive
same,Potency,[9],inactive
same,Potency,[10],inactive
same,Potency,[11],inactive
same,Potency,[12],inactive
same,Potency,[13],inactive
same,Potency,[14],inactive
same,Potency,[15],inactive
same,Potency,[16],inactive
same,Potency,[17],inactive
same,Potency,[19],inactive
same,Potency,[20],inactive
CCCc1cc(=O)[nH]c(=S)[nH]1,Potency,[1],inactive
same,Potency,[2],inactive
same,max response,[3],1.97% (inactive) and 2.41% (inactive) and 2.9% (inactive)
same,Potency,[4],inactive
same,Potency,[5],inactive
same,Potency,[6],inactive
same,Potency,[7],inactive
same,Potency,[8],inactive
same,Potency,[9],inactive
same,Potency,[10],inactive
same,Potency,[11],inactive
same,Potency,[13],inactive
same,Potency,[14],inactive
same,Potency,[15],inactive
same,Potency,[16],inactive
same,Potency,[17],inactive
same,Potency,[19],inactive
same,Potency,[20],inactive
Cc1c(C(=O)O)c(O)cc2c1C(=O)c1c(O)c([C@@H]3O[C@H](CO)[C@@H](O)[C@H](O)[C@H]3O)c(O)c(O)c1C2=O,Potency,[1],inactive
same,Potency,[2],inactive
same,max response,[3],-10.5% (inactive) and -11.6% (inactive) and 0.861% (inactive)
same,Potency,[4],inactive
same,Potency,[5],inactive
same,Potency,[6],inactive
same,Potency,[7],inactive
same,Potency,[8],inactive
same,Potency,[9],inactive
same,Potency,[10],inactive
same,Potency,[11],inactive
same,Potency,[12],inactive
same,Potency,[13],inactive
same,Potency,[14],inactive
same,Potency,[15],inactive
same,Potency,[16],inactive
same,Potency,[17],inactive
same,Potency,[19],inactive
same,Potency,[20],33.5 µM (active) and 21.7 µM (active)
